Screening results deposited in PubChem by The Scripps Research Institute Molecular Screening Center.
GPR151 ag: activates the human receptor GPR151 | activation, % at 11.2 µM | hit rate 1% among 650,000 | PathHunter beta-arrestin GPR151 cells, luminescence; in the data active = activation above about 4.9%
MITF primary: human MITF inhibition, primary screen; inhibition, % at 2.6 µM; hit rate 0.91% among 650,000; AlphaScreen MITF homodimerization, bead proximity signal; O75030; in the data active = inhibition above about 50%
Target sequence (O75030 whole entry, looked up): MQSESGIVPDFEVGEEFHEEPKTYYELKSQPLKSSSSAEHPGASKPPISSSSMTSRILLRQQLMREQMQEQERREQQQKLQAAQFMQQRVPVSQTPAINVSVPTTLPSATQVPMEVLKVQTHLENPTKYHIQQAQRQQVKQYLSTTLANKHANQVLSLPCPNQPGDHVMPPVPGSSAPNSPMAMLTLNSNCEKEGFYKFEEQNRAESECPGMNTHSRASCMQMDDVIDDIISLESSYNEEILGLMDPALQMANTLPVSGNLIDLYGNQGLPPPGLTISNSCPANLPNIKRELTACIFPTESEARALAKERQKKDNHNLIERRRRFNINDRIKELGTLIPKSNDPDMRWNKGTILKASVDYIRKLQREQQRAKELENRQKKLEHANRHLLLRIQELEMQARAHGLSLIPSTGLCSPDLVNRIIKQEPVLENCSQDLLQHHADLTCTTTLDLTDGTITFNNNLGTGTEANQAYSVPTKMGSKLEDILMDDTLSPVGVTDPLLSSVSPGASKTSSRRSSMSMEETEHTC
TEAD-YAP block: TEAD-YAP interaction inhibition | HEK-TIYL cells, TEAD-Gal4/YAP UAS-luciferase luminescence | inhibition, % at 9.12 µM | hit rate 1.4% among 640,000; in the data active = inhibition above about 32%
FBW7 act: human FBW7 E3 ligase activation, primary screen. AID 1259310. AlphaScreen FBW7–phospho-cyclin E peptide binding, activator screen. normalized activity (activation), % at 26.1 µM. hit rate 0.13% among 650,000; in the data active = normalized activity above about 1.9%;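 also: purified mutant Fbw7 with reduced substrate affinity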
GPR151 confirm: confirmation of human GPR151 activators; activation, % at 11.2 µM; shares compounds with GPR151 ag; GPR151 PathHunter beta-arrestin cells, luminescence, 90 min; % of EA-reagent control over plate median; 6,700 tested, under 10 active;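 active = mean percent activation across replicates above the confirmation screen cutoff of 4.91%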
GPR119 counter: GPR119 activation, counter-screen for GPR151 activators; shares compounds with GPR151 ag; GPR119 PathHunter beta-arrestin cells, luminescence, 90 min; 0 = compound-well median, 100 = enzyme-acceptor control; activation, % at 11.2 µM; hit rate 0.3% among 6,700;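 active = mean percent activation in the counterscreen above 29.09%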;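 also: counterscreen on off-target GPR119 to flag nonselective hits from the GPR151 activator screen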
Of the large screens only hits and unclear results are named; the others gave an inactive call (follow-up assays come after a bar, where shown). Only some compounds are listed: those with a hit (about 3.5% of all), similar ones and a draw of the others.

CC1=C(C(=O)Nc2ccccc2Cl)C(c2ccccc2Cl)NC(=O)N1 (configuration not stated)	none
COc1cc(/C=N/NC(=O)c2ccccc2O)ccc1O	none
Clc1ccc2nc(CSc3nnc(NC4CCCCC4)s3)cn2c1	none
Cc1ccc(NC(=O)CC2(CC(=O)O)CCCCC2)c(C)c1	GPR151 ag 5.7 | GPR151 confirm inactive | GPR119 counter inactive
O=C(CC(SCc1ccco1)c1cccs1)c1ccc(Cl)cc1 (configuration not stated)	none
O=C(c1cccc(S(=O)(=O)N2CCCC2)c1)c1nnc(-c2ccncc2)o1	GPR151 ag 8.2 | GPR151 confirm inactive | GPR119 counter inactive
CC1CC(C)CN(C(=O)/C=C/c2ccccc2Cl)C1 (configuration not stated)	none
CC(C)(C)CC(=O)NCC1Cc2cc(-c3cncnc3)cc(Cl)c2O1 (configuration not stated)	none
NS(=O)(=O)c1ccc(CCNC(=O)C(=O)Nc2ccccc2F)cc1	GPR151 ag 7.1 | GPR151 confirm inactive | GPR119 counter inactive
O=C(Nc1ccc(Cl)cc1)c1cnn2cc(Br)cnc12	GPR151 ag 7.3 | GPR151 confirm inactive | GPR119 counter inactive
CC[n+]1c(/C=C2\Sc3ccccc3N2C)ccc2cccc(C)c21	GPR151 ag 5.4, TEAD-YAP block 86.5 | GPR151 confirm inactive | GPR119 counter inactive
COc1ccc(CN2CCN(c3ccc([N+](=O)[O-])cc3)CC2)cc1O	GPR151 ag 6.7, TEAD-YAP block 36 | GPR151 confirm inactive | GPR119 counter inactive
O=C(c1ccc(F)cc1)N1CCN(S(=O)(=O)c2ccc(Cl)cc2)CC1	none
CC(C)S(=O)(=O)N1CC[C@@H]2[C@H](CCCN2Cc2ccc(Sc3nncn3C)o2)C1	none
COC(=O)C1=CN(Cc2ccc(F)cc2)C=C(C(=O)OC)C1c1cccc(O)c1	GPR151 ag 5.2 | GPR151 confirm inactive | GPR119 counter inactive
COc1ccc2c(c1)COC1(CCN(C(=O)Nc3ccccc3F)CC1)O2	GPR151 ag 7.7 | GPR151 confirm inactive | GPR119 counter inactive
O=C(NCCCn1ccnc1)c1cc2nc(-c3cccs3)cc(C(F)(F)F)n2n1	GPR151 ag 7.3 | GPR151 confirm inactive | GPR119 counter inactive
N#Cc1c(-c2ccccc2)cc(-c2cccc([N+](=O)[O-])c2)c(C#N)c1N	GPR151 ag 5.9 | GPR151 confirm inactive | GPR119 counter inactive
COc1nc(-c2ccccc2Cl)nc2ccccc12	GPR151 ag 5.2 | GPR151 confirm inactive | GPR119 counter inactive
CC(C)(C)c1nnc(NC(=O)c2ccc(Cl)nc2Cl)s1	GPR151 ag 8.1 | GPR151 confirm inactive | GPR119 counter inactive
Cc1ccc(N2CCN(S(=O)(=O)c3cc(C(=O)Nc4cc(Cl)cc(Cl)c4)ccc3F)CC2C)cc1 (configuration not stated)	GPR151 ag 5.7 | GPR151 confirm inactive | GPR119 counter inactive
O=C(CCOc1ccccc1)OCC(=O)N1CCCCC1	none
Cc1nnc(NC(=O)c2cc(Br)cs2)s1	none
CCOC(=O)Cc1csc(NC(=O)/C=C/c2ccc(C(C)C)cc2)n1	none
Cc1ccc(-c2csc3nc4c5ccccc5c(NCCOCCO)nn4c(=O)c23)cc1	GPR151 ag 8.4 | GPR151 confirm inactive | GPR119 counter inactive
NC(C(=O)O)C(O)c1ccccc1 (configuration not stated)	none
O=C(Nc1ccncc1)c1cc(-c2ccncc2)nc2ccccc12	GPR151 ag 5.2 | GPR151 confirm inactive | GPR119 counter inactive
O=C(Cn1c(=O)n(-c2ccccc2)c(=O)c2oc3ccccc3c21)N1CCCCC1	GPR151 ag 5.1 | GPR151 confirm inactive | GPR119 counter inactive
Cc1ccc(NC(=O)CSc2ncn[nH]2)cc1	none
O=C(CSc1nc2ccc(NC(=O)c3ccccc3)cc2s1)NCc1ccccc1	none
Cc1cc(C)n2c(SCCO)nnc2n1	GPR151 ag 5.6 | GPR151 confirm inactive | GPR119 counter inactive
N#C/C(=C\c1cc(Cl)ccc1O)c1nc2ccccc2[nH]1	GPR151 ag 5.7 | GPR151 confirm inactive | GPR119 counter inactive
CCNC(=S)Nc1ccc(Cl)c(S(=O)(=O)N2CCOCC2)c1	GPR151 ag 6.6 | GPR151 confirm inactive | GPR119 counter inactive
COc1ccc(C(=O)Nc2ccc(NC(=O)c3ccccn3)cn2)cc1	none
O=C(CSc1nnc(-c2cccnc2)o1)Nc1nc(-c2ccccc2)cs1	GPR151 ag 7.5 | GPR151 confirm inactive | GPR119 counter inactive
COc1ccc(-c2cc(C(F)(F)F)n3nc(C(=O)Nc4cccc(Cl)c4)c(Cl)c3n2)cc1OC	none
O=C(NCc1ccco1)c1ccccc1NC(=O)C1CC(=O)N(c2ccc(Cl)cc2)C1 (configuration not stated)	GPR151 ag 6.8 | GPR151 confirm inactive | GPR119 counter inactive
O=C(Cn1c(=O)c2ccccc2n2nncc12)Nc1ccccc1	none
Cc1cccc2sc(NNC(=O)c3ccco3)nc12	none
CCOC(=O)C(C)Sc1nnc(NC(=O)CC23CC4CC(CC(C4)C2)C3)s1 (configuration not stated)	none
CC(C)n1cnc2c(NCCN3CCOCC3)nc(Nc3ccc(-n4ccnc4)cc3)nc21	GPR151 ag 6.2 | GPR151 confirm inactive | GPR119 counter inactive
CN(c1ccc(F)cc1)S(=O)(=O)c1ccc2[nH]cc(C(=O)NCC3CCCO3)c(=O)c2c1 (configuration not stated)	GPR151 ag 5.4 | GPR151 confirm inactive | GPR119 counter inactive
COc1ccc(S(=O)(=O)NCC(c2ccco2)N(C)C)cc1F (configuration not stated)	GPR151 ag 6.5 | GPR151 confirm inactive | GPR119 counter inactive
CC(=O)c1ccc(S(=O)(=O)NCCc2cn3ccc(C)cc3n2)cc1	GPR151 ag 5.0 | GPR151 confirm inactive | GPR119 counter inactive
O=C(NCc1cccs1)C1CC12CCN(Cc1cccn1-c1cccnc1)CC2 (configuration not stated)	none
COc1ccc(-c2cn3nc(N4CCCC(C(=O)O)C4)sc3n2)cc1 (configuration not stated)	none
O=C(c1ccccc1)N1CCN(CC2CC=CCC2)CC1 (configuration not stated)	none
Cc1cccc(C(=O)NC(=S)N2CC(C)OC(C)C2)c1 (configuration not stated)	none
COc1ccnc(Cn2nc(C)c3cccn3c2=O)c1OC	GPR151 ag 6.1 | GPR151 confirm inactive | GPR119 counter inactive
O=C(NCC1COc2ccccc2O1)c1cc(F)c(F)cc1Cl (configuration not stated)	none
C/C(=C/c1ccccc1)C(=O)Nc1ccc(S(N)(=O)=O)cc1	GPR151 ag 5.0 | GPR151 confirm inactive | GPR119 counter inactive
CCc1cccc(CC)c1NC(=O)C1CC(=O)N(c2ccc(F)cc2)C1 (configuration not stated)	none
O=C(NC1CC1)c1cccc(NS(=O)(=O)c2ccc(-c3cn[nH]c3)cc2)c1	none
CCOc1ccc(C(=O)NC(=S)Nc2cccnc2)cc1Cl	GPR151 ag 7.1 | GPR151 confirm inactive | GPR119 counter inactive
